The structures appear in SMILES notation. Calls of active or inactive are those of the source. The calls were made as follows: active = hit-call score of the fitted dose curve at least 0.9, where 1 is the maximum; inactive = score below 0.9.

Results on 40 compounds are retold here after PubChem BioAssay (EPA / NIEHS).

Chain of Transcription factor E2F1 (Homo sapiens) (Q01094 whole entry, looked up): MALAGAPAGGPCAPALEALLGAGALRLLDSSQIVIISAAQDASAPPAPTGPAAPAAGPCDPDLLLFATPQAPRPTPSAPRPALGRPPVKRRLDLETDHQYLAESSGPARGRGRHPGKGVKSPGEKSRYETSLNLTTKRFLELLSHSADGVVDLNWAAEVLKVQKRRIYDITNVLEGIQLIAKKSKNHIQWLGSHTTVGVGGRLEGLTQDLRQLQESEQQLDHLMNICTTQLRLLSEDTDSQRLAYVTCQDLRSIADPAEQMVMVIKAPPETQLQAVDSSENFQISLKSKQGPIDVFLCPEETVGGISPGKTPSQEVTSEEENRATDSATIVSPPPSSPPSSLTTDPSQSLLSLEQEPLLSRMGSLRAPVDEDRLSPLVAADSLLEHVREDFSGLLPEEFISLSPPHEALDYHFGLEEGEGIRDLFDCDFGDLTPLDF

In this assay the target is Transcription factor E2F1 (Homo sapiens) (UniProt Q01094). The experiment in a line: ATG_E2F_CIS: Attagene CIS-FACTORIAL HepG2 Assay for human E2F Transcription Factor 1 (AID 2282935). The settings on record: HepG2 Attagene cis-reporter, E2F reporter RNA transcripts; actives raise or lower the signal. The protocol:
ATG_CIS is a cell-based, multiplexed-readout assay that uses HepG2, a human liver cell line, with measurements taken at 24 hours after chemical dosing in a 24-well plate.ATG_E2F_CIS is one of 52 assay component(s) measured or calculated from the ATG_CIS assay. It is designed to make measurements of mRNA induction, a form of inducible reporter, as detected with fluorescence intensity signals by Reverse transcription polymerase chain reaction (RT-PCR) and Capillary electrophoresis technology.Data from the assay component ATG_E2F_CIS was analyzed into 1 assay endpoint. This assay endpoint, ATG_E2F_CIS, was analyzed with bidirectional fitting relative to DMSO as the negative control and baseline of activity. Using a type of inducible reporter, measures of mRNA for gain or loss-of-signal activity can be used to understand the reporter gene at the transcription factor-level as they relate to the gene E2F1. Furthermore, this assay endpoint can be referred to as a primary readout, because this assay has produced multiple assay endpoints where this one serves a reporter gene function. To generalize the intended target to other relatable targets, this assay endpoint is annotated to the dna binding intended target family, where the subfamily is E2F transcription factor.
Human liver HepG2 cells are transiently transfected with multiple reporter transcription units (MRTUs) in 6-well plates using FuGene 6 reagent (Roche; 3 ml FuGene/1 mg DNA). The MRTU constructs are regulated by a cis-regulating element (promoter). […] A major difference between the CIS and TRANS system is that in CIS activities of endogenous TFs are measured, whereas the TRANS assay evaluates changes in activities of exogenous, chimeric NR-Gal4 proteins. […] At the end of 24 hour incubation, total RNA was isolated using TriZol reagent (Invitrogen). The isolated RNA is then reverse-transcribed using oligo(dT) primer and Mo-MLV reverse transcriptase (Invitrogen) with DNAse I (Ambion) treatment for 30 min. The one-tenth of the produced cDNA was amplified by PCR using Taq DNA polymerase (Invitrogen) and two reporter sequence-specific primers. The PCR products were fluorescently labeled by primer extension with 6-arboxyfluorescein (6-FAM) 5'-labeled reporter sequence-specific primer (2 min at 95 C, 20 s at 68 C and 10 min at 72 C) and these products were digested with 5U of HpaI (New England Biolabs) for 2h at 37 C. The fragments were purified using Qiaquick PCR columns (Qiagen), analyzed on an ABI 3130xL genetic analyzer (Applied Biosystems) with peak positions identified by using a set of X-rhodamine (ROX)-labeled MapMarker1000 molecular weight standards (BioVentures). The raw capillary electrophoresis data was processed using Attagraph software (Attagene).
In the case of `COc1nn(C(=O)NS(=O)(=O)c2ccccc2OC(F)(F)F)c(=O)n1C`, the outcome was inactive.

As for `COCC(=O)N(c1c(C)cccc1C)[C@H](C)C(=O)OC`, the outcome was inactive.

Consider `N#Cc1ccccc1N`, for which the outcome was inactive.

As for `FC(F)OCC(F)(F)C(F)(F)F`, the result was inactive.

Turning to `O=S1OC[C@@H]2[C@H](CO1)[C@]1(Cl)C(Cl)=C(Cl)[C@@]2(Cl)C1(Cl)Cl` (stereo not given in full), the outcome was inactive.

Take `CC(O)(CS(=O)(=O)c1ccc(F)cc1)C(=O)Nc1ccc(C#N)c(C(F)(F)F)c1` (stereo not given): the compound was classed as inactive.

For `[Cl][Sn]([c]1ccccc1)([c]1ccccc1)[c]1ccccc1`, the result was inactive.

Turning to `N#CS`, the call was inactive.

Regarding `CN(C1CCCCC1)C1CCCCC1`, the call was inactive.

Take `O=C1c2ccccc2C(=O)C1C(=O)C(c1ccccc1)c1ccc(Cl)cc1` (stereo not given): the compound was called inactive.

In the case of `CC(=Cc1ccccc1)[N+](=O)[O-]`, the AC50 (as a rule, the concentration at which the activity in the assay is half-maximal) was 13.5 µM (active).

As for `C=CC(Cl)CCl` (stereo not given), the compound was called inactive.

`NC(=O)CCl`: the compound was classed as inactive.

For the compound `CC(C)(C)c1cc([N+](=O)[O-])cc(C(C)(C)C)c1O`, the outcome was inactive.

Take `O=C(NC(=O)c1c(F)cccc1F)Nc1cc(Cl)c(F)c(Cl)c1F`: the result was inactive.

For `O=S(=O)(C(Cl)(Cl)Cl)C(Cl)(Cl)Cl`, the AC50 is 6.13 µM (active).

In the case of `Cc1cc(Cl)ccc1N`, the result was inactive.

Regarding `Cc1cc(SCc2sc(-c3ccc(C(F)(F)F)c(F)c3)nc2C)ccc1OCC(=O)O`, the compound was called inactive.

As for `Oc1cccc(-c2ccccc2)c1`, the compound was classed as inactive.

On to `CCOCn1c(-c2ccc(Cl)cc2)c(C#N)c(Br)c1C(F)(F)F`, for which the outcome was inactive.

With `O=S(=O)(Oc1ccc(Cl)cc1)c1ccc(Cl)cc1`, the result was inactive.

With `CCNc1nc(NCC)nc(SC)n1`, the result was inactive.

As to `CCOC(=O)c1ccccc1S(=O)(=O)NC(=O)Nc1nc(Cl)cc(OC)n1`, the call was inactive.

In the case of `O=C/C(Cl)=C(/Cl)C(=O)O`, the call was inactive.

For the compound `C[C@]12CC[C@@H](O)C[C@@H]1CC[C@@H]1[C@@H]2CC[C@]2(C)C(=O)CC[C@@H]12`, the call was inactive.

With `C1CN2CCN1CC2`, the compound was classed as inactive.

Take `O=C(O)COc1ccc(Cl)cc1`: the outcome was inactive.

As to `Cc1cc(Cl)ccc1O`, the result was inactive.

With `NNCCO`, the compound was classed as inactive.

Regarding `ClCc1ccccc1Cl`, the compound was classed as inactive.

On to `O=S1(=O)OC(c2cc(Br)c(O)c(Br)c2)(c2cc(Br)c(O)c(Br)c2)c2ccccc21`, for which the result was inactive.

With `C=C(C)C(=O)OCC(CC)CCCC` (stereo not given), the compound was called inactive.

Regarding `O=C(NC(=O)c1c(F)cccc1F)Nc1ccc(Cl)cc1`, the compound was called inactive.

As for `C=C(C)[C@@H]1CC=C(C=O)CC1`, the compound was called inactive.

In the case of `O=C(O)CC(O)(CC(=O)O)C(=O)O`, the compound was classed as inactive.

On to `O=C(NC(=O)c1c(F)cccc1F)Nc1cc(Cl)c(OC(F)(F)C(F)C(F)(F)F)cc1Cl` (stereo not given), for which the outcome was inactive.

For the compound `C=CC(F)(C(F)(F)F)C(F)(F)C(F)(F)F` (stereo not given), the result was inactive.

As for `Nc1c(Oc2ccccc2)cc(O)c2c1C(=O)c1ccccc1C2=O`, the call was inactive.

Consider `[F][Sn]([c]1ccccc1)([c]1ccccc1)[c]1ccccc1`, for which the call was inactive.

In the case of `ClCc1ccccc1CCl`, the call was inactive.
